# Test results from article PMC11062922 (Nature Chemical Biology, 2023).
# Read-outs that look alike come from different tables or passages of the source.
# Columns and labels:
# Design in all cases: species or system human, MV4-11 + K-562 + COLO205 + SK-N-BE2 + OVCAR-8
# CDC7 = settings: read-out: apparent Kd, n = 1
# NUAK2 = settings: read-out: apparent Kd, n = 1
# PAK6 = settings: read-out: apparent Kd, n = 1
# RPS6KA3 = settings: read-out: apparent Kd, compound concentrations: 100 nM and 1000 nM (sheet 'Samples'), n = 1
# ULK3 = settings: read-out: apparent Kd, n = 1
# PIK3CA = settings: read-out: apparent Kd, n = 1
# CDK6 = settings: read-out: apparent Kd, n = 1
# CIT = settings: read-out: apparent Kd, n = 1
# NLK = settings: read-out: apparent Kd; compound concentrations:100 nM and 1000 nM (sheet 'Samples'); n = 1
# NQO2 = settings: read-out: apparent Kd, n = 1
# DJA1 = test system: T1, DJA1; settings: read-out: apparent Kd, n = 1
# T1 construct: gene DNAJA1
# AKT2 = settings: read-out: apparent Kd, n = 1
# EPHA2 = settings: read-out: apparent Kd; compound concentrations:100 nM and 1000 nM (sheet 'Samples'); n = 1
# SRC = settings: read-out: apparent Kd; compound concentrations:100 nM and 1000 nM (sheet 'Samples'); n = 1
# YES1 = settings: read-out: apparent Kd; compound concentrations:100 nM and 1000 nM (sheet 'Samples'); n = 1
# ACVR1B = settings: read-out: apparent Kd, n = 1
# AKT3 = settings: read-out: apparent Kd, compound concentrations: 100 nM and 1000 nM (sheet 'Samples'), n = 1
# PRKG1 = settings: read-out: apparent Kd; compound concentrations: 100 nM and 1000 nM (sheet 'Samples'), CATDS: 5.9396104813121603E-2; n = 1
# [1] = compound concentrations:100 nM and 1000 nM (sheet 'Samples')
structure (smiles),measurement,setting,value
O=C(O)C(F)(F)F.O=c1[nH]ccc2nc(N[C@@H]3CCNC3)nc(Nc3ccc4c(c3)S(=O)(=O)CC4)c12 [GSK2181306A],potency estimated from few doses,"CDC7; compound concentrations: 100 nM and 1000 nM (sheet 'Samples'), CATDS: 3.8653220202105501E-2",57.1 nM
same,potency estimated from few doses,"NUAK2; compound concentrations: 100 nM and 1000 nM (sheet 'Samples'), CATDS: 1.3760463216936501E-2",376 nM
same,potency estimated from few doses,"PAK6; compound concentrations: 100 nM and 1000 nM (sheet 'Samples'), CATDS: 8.7541295114789697E-3",1330 nM
same,potency estimated from few doses,RPS6KA3; CATDS: 9.3639610273777898E-3,1050 nM
same,potency estimated from few doses,"ULK3; compound concentrations: 100 nM and 1000 nM (sheet 'Samples'), CATDS: 1.2312862576378401E-2",487 nM
O=C1N=C(NCCCc2ccccc2)S/C1=C\c1ccc2ncccc2c1 [RO4493941-000],potency estimated from few doses,"PIK3CA; compound concentrations: 100 nM and 1000 nM (sheet 'Samples'), CATDS: 0.11301780685695401",241 nM
COc1ccc(-c2cc3c(N)ncnc3o2)cc1 [GW642138X],potency estimated from few doses,"CDK6; compound concentrations: 100 nM and 1000 nM (sheet 'Samples'), CATDS: 0.103985986158265",1700 nM
CN(C)CC(O)COc1ccc(Nc2nccc(-c3cnn4nc(N5CCOCC5)ccc34)n2)cc1 (centres unmarked) [GW767488X],potency estimated from few doses,CDK6; [1],1050 nM
same,potency estimated from few doses,CIT; [1],998 nM
same,potency estimated from few doses,NLK,2180 nM
same,potency estimated from few doses,NQO2; [1],1230 nM
COc1cc(Nc2nccc(N3CCC(NC(=O)c4cccc(NC(C)=O)c4)C3)n2)cc(OC)c1OC (centres unmarked) [GSK1379754A],potency estimated from few doses,"ULK3; compound concentrations: 100 nM and 1000 nM (sheet 'Samples'), CATDS: 9.2169068852455793E-2",1390 nM
NC(=O)c1cc(-c2ccccc2)cc2c(C3CCNCC3)c[nH]c12 [GSK301362A],potency estimated from few doses,DJA1; [1],1130 nM
O=C(O)C(F)(F)F.O=C(O)C(F)(F)F.O=c1[nH]ccc2nc(N[C@@H]3CCCNC3)nc(Nc3ccc(S(=O)(=O)N4CCOCC4)cc3)c12.O=c1[nH]ccc2nc(N[C@@H]3CCCNC3)nc(Nc3ccc(S(=O)(=O)N4CCOCC4)cc3)c12 [GSK2177277A],potency estimated from few doses,"CDC7; compound concentrations: 100 nM and 1000 nM (sheet 'Samples'), CATDS: 4.24338957308735E-2",14.6 nM
same,potency estimated from few doses,"DJA1; compound concentrations: 100 nM and 1000 nM (sheet 'Samples'), CATDS: 6.2286028327955796E-3",1850 nM
same,potency estimated from few doses,"NUAK2; compound concentrations: 100 nM and 1000 nM (sheet 'Samples'), CATDS: 4.5069810988754302E-2",13.3 nM
same,potency estimated from few doses,"PAK6; compound concentrations: 100 nM and 1000 nM (sheet 'Samples'), CATDS: 6.8069472857734698E-3",1140 nM
same,potency estimated from few doses,RPS6KA3; CATDS: 8.0041967490872001E-3,573 nM
same,potency estimated from few doses,"ULK3; compound concentrations: 100 nM and 1000 nM (sheet 'Samples'), CATDS: 1.28018633148979E-2",140 nM
c1ccc(-c2n[nH]cc2Nc2ccnc3ccccc23)nc1 [GW694077X],potency estimated from few doses,"AKT2; compound concentrations: 100 nM and 1000 nM (sheet 'Samples'), CATDS: 2.2309238886047199E-2",2350 nM
same,potency estimated from few doses,"NQO2; compound concentrations: 100 nM and 1000 nM (sheet 'Samples'), CATDS: 2.8699790095599101E-2",903 nM
same,potency estimated from few doses,"PIK3CA; compound concentrations: 100 nM and 1000 nM (sheet 'Samples'), CATDS: 4.8537913419409703E-2",212 nM
CC(=O)N[C@@H](Cc1ccc(OP(=O)(O)O)cc1)C(=O)N[C@H]1CCC(=O)N2CCC[C@@H](C(=O)NCc3ccc(Cl)cc3)N2C1=O [RO0325308-000],potency estimated from few doses,EPHA2,1130 nM
same,potency estimated from few doses,SRC,1040 nM
same,potency estimated from few doses,YES1,1030 nM
COc1cc[nH]c1/C=C1\C(=O)Nc2ccc(F)c(C#CC3(O)CCNCC3)c21.Cl [RO0282986-001],potency estimated from few doses,"DJA1; compound concentrations: 100 nM and 1000 nM (sheet 'Samples'), CATDS: 9.7728158080224396E-3",1450 nM
same,potency estimated from few doses,"NQO2; compound concentrations: 100 nM and 1000 nM (sheet 'Samples'), CATDS: 1.2433043587811299E-2",644 nM
same,potency estimated from few doses,RPS6KA3; CATDS: 1.1263723561624001E-2,868 nM
COc1ccc(Nc2nccc(-c3ccc(NC(=O)c4cc5cc(F)ccc5[nH]4)cc3)n2)cc1 [GSK1229496A],potency estimated from few doses,"ACVR1B; compound concentrations: 100 nM and 1000 nM (sheet 'Samples'), CATDS: 0.38937877773487001",643 nM
c1cnn2ncc(-c3ccnc(Nc4ccc5c(c4)OCCO5)n3)c2c1 [GW806290X],potency estimated from few doses,"AKT2; compound concentrations: 100 nM and 1000 nM (sheet 'Samples'), CATDS: 2.25042579106303E-2",1300 nM
same,potency estimated from few doses,AKT3; CATDS: 2.0651194958325798E-2,1770 nM
same,potency estimated from few doses,"CDK6; compound concentrations: 100 nM and 1000 nM (sheet 'Samples'), CATDS: 2.20968603607638E-2",1390 nM
CC(C)Oc1ccc2c(-c3ccnc(Nc4ccc(N5CCN(C)CC5)cc4)n3)cnn2n1 [GW696155X],potency estimated from few doses,CDC7; [1],1440 nM
same,potency estimated from few doses,NQO2; [1],1060 nM
same,potency estimated from few doses,NUAK2; [1],600 nM
same,potency estimated from few doses,ULK3; [1],290 nM
NCC(NC(=O)c1cc(-c2cn[nH]c2)c(-c2ccnc3[nH]ccc23)s1)c1ccccc1.NCC(NC(=O)c1cc(-c2cn[nH]c2)c(-c2ccnc3[nH]ccc23)s1)c1ccccc1.O=C(O)C(F)(F)F.O=C(O)C(F)(F)F (centres unmarked) [GSK1325775A],potency estimated from few doses,"ACVR1B; compound concentrations: 100 nM and 1000 nM (sheet 'Samples'), CATDS: 3.7153250837812998E-2",1020 nM
same,potency estimated from few doses,"CIT; compound concentrations: 100 nM and 1000 nM (sheet 'Samples'), CATDS: 4.2305109651231403E-2",719 nM
same,potency estimated from few doses,PRKG1,330 nM
Nc1nc(Nc2ccccc2)cc(-c2ccc3c(N)n[nH]c3c2)n1 [GSK2225749A],potency estimated from few doses,ACVR1B; [1],293 nM
CS(=O)(=O)Nc1cccc(-c2ccc3c(NC(=O)C4CC4)n[nH]c3c2)c1 [SB-742864],potency estimated from few doses,"DJA1; compound concentrations: 100 nM and 1000 nM (sheet 'Samples'), CATDS: 0.110016860770891",1630 nM
CNc1cc(-c2ccc3c(N)n[nH]c3c2)nc(N)n1 [GSK2224810A],potency estimated from few doses,ACVR1B; [1],361 nM
same,potency estimated from few doses,AKT2; [1],1880 nM
same,potency estimated from few doses,NLK,1610 nM
same,potency estimated from few doses,PIK3CA; [1],245 nM
same,potency estimated from few doses,YES1,1160 nM
O=C(O)C(F)(F)F.O=c1[nH]ccc2nc(N[C@@H]3CCNC3)nc(Nc3cc(Cl)cc(Cl)c3)c12 [GSK2188764A],potency estimated from few doses,PAK6; [1],538 nM
CCCc1cc(N2CCCN(C)CC2)nc2sc3c(N)ncnc3c12 [BI00604564],potency estimated from few doses,AKT3; CATDS: 0.13900414431421401,1920 nM
CC(C)Nc1cc(-c2ccc3c(N)n[nH]c3c2)nc(N)n1 [GSK2221681A],potency estimated from few doses,ACVR1B; [1],803 nM
O=C1N=C(NCc2cccs2)O/C1=C\c1ccc2ncccc2c1 [RO4624208-000],potency estimated from few doses,"CDC7; compound concentrations: 100 nM and 1000 nM (sheet 'Samples'), CATDS: 4.51819013017992E-2",2100 nM
